Activity calls are given as the source filed them.
Columns and labels:
[1] = tested on: Plasmodium falciparum Sir2 (PF13_0152, Sir2A); assay: Plasmodium falciparum Sir2A binding compounds – biochemical, small-molecule microarray, 635 nm fluorescence, primary screen (AID 1098); conditions: fluorescence 635 nm, higher = more signal;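 note: score merges spot fluorescence intensity with its signal-to-noise ratio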
[2] = probe aDKK1 binding to arrayed compounds – biochemical, biotinylated probe, 635/667 nm fluorescence, primary screen (AID 1099); conditions: small-molecule microarray, higher = more signal;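 note: score merges 667nm spot fluorescence with signal to noise across triplicate slides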
[3] = probe aCHRDL2 binding to arrayed compounds – biochemical, biotinylated probe, 635/667 nm fluorescence, primary screen (AID 1100); conditions: small-molecule microarray, higher = more signal
[4] = change in splice reporter luminescence, either direction, cell-based, HEK293, spliceosome inhibition project, primary screen (AID 1101); conditions: HEK293 splicing luciferase reporter, 24 h, higher = more signal, called active from +8 up or from −8 down;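 note: HEK293 cells carrying a splicing-competent luciferase reporter gene; test concentration not given here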
[5] = molecular target: Fibroblast growth factor 10 (Homo sapiens) (UniProt O15520); assay: compounds binding fibroblast growth factor 10 – biochemical, small-molecule microarray, 635 nm fluorescence, primary screen (AID 1102); conditions: FGF10 binding, fluorescence 635 nm, higher = more signal
Chain of Fibroblast growth factor 10 (Homo sapiens) (O15520 whole entry, looked up): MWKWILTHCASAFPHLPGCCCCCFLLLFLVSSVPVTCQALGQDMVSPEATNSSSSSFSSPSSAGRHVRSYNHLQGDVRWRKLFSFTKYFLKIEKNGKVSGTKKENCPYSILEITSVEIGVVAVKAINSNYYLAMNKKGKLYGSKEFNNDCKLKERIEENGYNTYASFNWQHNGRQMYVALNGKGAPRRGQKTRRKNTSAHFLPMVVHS

[6] = tested on: glycogen synthase kinase-3 (GSK3A per assay name; protocol says GSK3B); assay: compounds binding glycogen synthase kinase-3 – biochemical, small-molecule microarray, 635 nm fluorescence, GSK3A, primary screen (AID 1103); conditions: fluorescence 635 nm, higher = more signal; note: the record names both GSK3A and GSK3B
[7] = molecular target: Epidermal growth factor receptor (Homo sapiens) (UniProt P00533); assay: compounds binding epidermal growth factor receptor – biochemical, small-molecule microarray, 635 nm fluorescence, primary screen (AID 1104); conditions: EGFR binding, higher = more signal;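 note: score merges 667 nm emission intensity with spot signal to noise over triplicate slides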
Chain of Epidermal growth factor receptor (Homo sapiens) (P00533 whole entry, looked up): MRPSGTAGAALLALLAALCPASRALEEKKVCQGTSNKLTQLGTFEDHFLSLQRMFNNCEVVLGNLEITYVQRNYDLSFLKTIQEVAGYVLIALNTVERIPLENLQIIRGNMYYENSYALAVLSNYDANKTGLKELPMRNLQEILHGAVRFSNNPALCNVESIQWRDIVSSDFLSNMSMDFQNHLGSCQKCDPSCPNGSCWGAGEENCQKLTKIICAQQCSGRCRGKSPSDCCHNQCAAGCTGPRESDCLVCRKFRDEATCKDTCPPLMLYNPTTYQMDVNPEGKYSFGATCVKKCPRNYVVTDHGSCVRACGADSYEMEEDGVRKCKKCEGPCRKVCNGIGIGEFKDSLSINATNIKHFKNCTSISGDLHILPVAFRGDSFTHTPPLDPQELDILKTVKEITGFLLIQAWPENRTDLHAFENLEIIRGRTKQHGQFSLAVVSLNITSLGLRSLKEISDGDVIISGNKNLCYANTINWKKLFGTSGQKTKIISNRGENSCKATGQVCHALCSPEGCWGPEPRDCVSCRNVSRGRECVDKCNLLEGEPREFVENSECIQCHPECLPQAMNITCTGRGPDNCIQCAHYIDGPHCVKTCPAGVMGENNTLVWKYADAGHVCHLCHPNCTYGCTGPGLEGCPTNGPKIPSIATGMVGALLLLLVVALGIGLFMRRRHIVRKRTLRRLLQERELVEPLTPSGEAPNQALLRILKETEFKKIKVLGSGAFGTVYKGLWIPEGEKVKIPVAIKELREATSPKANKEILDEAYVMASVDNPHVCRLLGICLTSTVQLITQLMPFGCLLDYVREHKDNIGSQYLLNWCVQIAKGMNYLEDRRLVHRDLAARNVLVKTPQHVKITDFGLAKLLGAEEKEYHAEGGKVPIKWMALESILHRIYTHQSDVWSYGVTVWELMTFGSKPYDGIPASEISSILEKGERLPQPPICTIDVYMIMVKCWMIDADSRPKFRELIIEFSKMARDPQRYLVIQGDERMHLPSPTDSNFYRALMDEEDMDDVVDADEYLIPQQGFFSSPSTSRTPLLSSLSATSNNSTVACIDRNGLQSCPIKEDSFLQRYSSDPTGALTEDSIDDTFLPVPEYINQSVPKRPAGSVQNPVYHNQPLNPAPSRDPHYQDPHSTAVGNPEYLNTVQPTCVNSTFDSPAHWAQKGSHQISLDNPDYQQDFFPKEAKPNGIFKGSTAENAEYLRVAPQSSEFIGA

[8] = molecular target: Follistatin-related protein 3 (Homo sapiens) (UniProt O95633); assay: compounds binding follistatin-related protein 3 – biochemical, small-molecule microarray, 635 nm fluorescence, primary screen (AID 1105); conditions: FSTL3 binding, higher = more signal;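 note: score merges emission near 667 nm and signal to noise per printed spot across three slides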
Chain of Follistatin-related protein 3 (Homo sapiens) (O95633 whole entry, looked up): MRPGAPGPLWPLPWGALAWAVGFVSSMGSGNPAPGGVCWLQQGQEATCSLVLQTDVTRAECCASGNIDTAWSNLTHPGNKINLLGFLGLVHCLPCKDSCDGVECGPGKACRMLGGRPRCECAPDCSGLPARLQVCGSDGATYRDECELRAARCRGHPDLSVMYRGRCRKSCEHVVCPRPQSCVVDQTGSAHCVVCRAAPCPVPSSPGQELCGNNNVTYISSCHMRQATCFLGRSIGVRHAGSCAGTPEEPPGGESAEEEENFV

[9] = molecular target: Dickkopf-related protein 1 (Homo sapiens) (UniProt O94907); assay: small molecules binding DKK1 protein – biochemical, small-molecule microarray, 635 nm fluorescence scan, primary screen (AID 1106); conditions: higher = more signal;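 note: score merges emission near 667 nm with signal to noise over three replicate slides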
Chain of Dickkopf-related protein 1 (Homo sapiens) (O94907 whole entry, looked up): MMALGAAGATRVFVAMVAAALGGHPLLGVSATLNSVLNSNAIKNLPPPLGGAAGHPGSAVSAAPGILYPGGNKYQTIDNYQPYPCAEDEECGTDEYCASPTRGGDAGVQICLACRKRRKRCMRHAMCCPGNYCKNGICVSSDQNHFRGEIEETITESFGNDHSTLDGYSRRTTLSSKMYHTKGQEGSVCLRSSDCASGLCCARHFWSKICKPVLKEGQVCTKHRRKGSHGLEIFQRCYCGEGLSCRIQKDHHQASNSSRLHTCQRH

[10] = tested on: Inhibin beta A chain (activin A); assay: small molecules binding activin A – biochemical, small-molecule microarray, 635 nm fluorescence scan, primary screen (AID 1107); conditions: INHBA, higher = more signal;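 note: mouse activin A protein probed at 4.33 µg/mL on printed slides; score merges bound-protein fluorescence near 667 nm with spot signal-to-noise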
[11] = tested on: Human papillomavirus type 1a protein E7 (residues 44-93); assay: small molecules binding HPV E7 44-93 – biochemical, small-molecule microarray, residues 44-93, 635 nm fluorescence, primary screen (AID 1108); conditions: fluorescence 635 nm, higher = more signal;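 note: E7 fragment applied at 1 µg/mL in TBST for 1 h at 4 C; score combines spot fluorescence with its signal to noise ratio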
[12] = hepatitis C replication reporter changes, two-sided – Huh7 cells, luciferase reporter, HCV replication inhibitor project, primary screen (AID 1109); conditions: Huh7 HCV replicon luciferase reporter, 48 h; higher = more signal;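 note: huh7 hepatoma cells harbouring a luciferase neomycin HCV replicon reporter; luciferase luminescence as measure of HCV replicon replication; test concentration not given here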
[13] = molecular target: Left-right determination factor 2 (Homo sapiens) (UniProt O00292); assay: small molecules binding LEFTY2 protein – biochemical, small-molecule microarray, 635 nm fluorescence scan, primary screen (AID 1110); conditions: higher = more signal
Chain of Left-right determination factor 2 (Homo sapiens) (O00292 whole entry, looked up): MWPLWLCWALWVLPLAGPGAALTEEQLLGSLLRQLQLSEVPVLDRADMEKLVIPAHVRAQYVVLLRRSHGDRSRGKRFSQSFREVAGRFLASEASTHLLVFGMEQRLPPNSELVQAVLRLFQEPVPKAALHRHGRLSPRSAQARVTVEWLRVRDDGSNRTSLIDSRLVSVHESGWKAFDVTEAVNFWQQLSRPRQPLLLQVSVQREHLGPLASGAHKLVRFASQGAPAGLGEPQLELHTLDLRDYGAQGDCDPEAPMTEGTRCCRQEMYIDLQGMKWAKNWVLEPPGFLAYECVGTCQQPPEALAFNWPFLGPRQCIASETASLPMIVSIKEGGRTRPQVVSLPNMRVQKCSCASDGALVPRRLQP

[14] = molecular target: Calmodulin-1 (Homo sapiens) (UniProt P0DP23); assay: small molecules binding calmodulin-1 with EGTA – biochemical, small-molecule microarray, Cy5-labelled CALM1, profiling panel (AID 1111); conditions: Cy5-CALM1 binding fluorescence, higher = more signal;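 note: labelled calmodulin applied in Tris saline Tween buffer holding calcium plus EGTA and DTT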
[15] = molecular target: Calmodulin-1 (Homo sapiens) (UniProt P0DP23); assay: small molecules binding Ca-loaded calmodulin-1 – biochemical, small-molecule microarray, Cy5-labelled CALM1, plus calcium, artefact control for SMM control-protein annotation, profiling panel (AID 1112); conditions: Cy5-CALM1 binding fluorescence, higher = more signal;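 note: score merges spot fluorescence with signal to noise from triplicate slides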
[16] = probe aWnt5a binding to arrayed compounds – biochemical, biotinylated probe, 635/667 nm fluorescence, primary screen (AID 1113); conditions: small-molecule microarray, higher = more signal;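 note: score merges 667 nm fluorescence intensity with signal-to-noise per printed feature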
[17] = probe aShh binding to arrayed compounds – biochemical, biotinylated probe, 635/667 nm fluorescence, primary screen (AID 1114); conditions: small-molecule microarray, higher = more signal;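 note: probe is biotin-labelled aShh protein from a stem cell growth factor screen; measures binding of labelled protein to compounds printed on the slide; score merges feature fluorescence at 667 nm with signal-to-noise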
[18] = probe aNog binding to arrayed compounds – biochemical, biotinylated probe, 635/667 nm fluorescence, primary screen (AID 1115); conditions: small-molecule microarray, higher = more signal;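 note: probe is biotinylated aNog protein used at 0.15 µg/mL for 1 h at 4 C; z-score combines 667 nm fluorescence of each spot with its signal to noise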
[19] = molecular target: Torsin-1A-interacting protein 1 (Homo sapiens) (UniProt Q5JTV8); assay: compound microarray binding of lysate hLAP1 – cell lysate, small-molecule microarray, COS7 lysate, 635/667 nm fluorescence, primary screen (AID 1116); conditions: 635 nm fluorescence, higher = more signal
Chain of Torsin-1A-interacting protein 1 (Homo sapiens) (Q5JTV8 whole entry, looked up): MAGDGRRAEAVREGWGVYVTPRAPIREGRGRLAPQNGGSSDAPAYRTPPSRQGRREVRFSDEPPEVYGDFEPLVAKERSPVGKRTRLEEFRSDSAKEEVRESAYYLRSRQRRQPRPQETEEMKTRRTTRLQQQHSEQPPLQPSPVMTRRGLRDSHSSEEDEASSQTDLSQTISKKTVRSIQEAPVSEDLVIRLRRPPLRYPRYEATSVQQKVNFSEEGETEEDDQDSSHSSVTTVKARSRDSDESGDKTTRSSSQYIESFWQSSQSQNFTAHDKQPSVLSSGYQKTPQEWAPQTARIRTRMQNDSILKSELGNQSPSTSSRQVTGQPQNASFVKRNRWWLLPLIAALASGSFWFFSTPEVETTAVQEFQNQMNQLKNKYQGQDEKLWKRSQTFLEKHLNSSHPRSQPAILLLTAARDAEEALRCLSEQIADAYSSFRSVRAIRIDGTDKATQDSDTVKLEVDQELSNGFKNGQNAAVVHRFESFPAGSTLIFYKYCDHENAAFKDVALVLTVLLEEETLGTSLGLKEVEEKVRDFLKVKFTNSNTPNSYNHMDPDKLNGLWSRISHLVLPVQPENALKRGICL

[20] = molecular target: Alpha-bungarotoxin (Bungarus multicinctus) (UniProt P60615); assay: compounds binding labelled alpha-BTX control protein – biochemical, small-molecule microarray, Alexa647 label, 635/667 nm fluorescence, artefact control for SMM control protein annotation, profiling panel (AID 1117); conditions: alpha-BTX-A647 binding fluorescence, higher = more signal
Chain of Alpha-bungarotoxin (Bungarus multicinctus) (P60615 whole entry, looked up): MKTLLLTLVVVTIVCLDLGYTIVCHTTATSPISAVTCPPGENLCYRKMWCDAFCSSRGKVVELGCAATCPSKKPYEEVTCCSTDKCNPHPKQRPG

Row | SMILES | composite z-score [1] | composite z-score [2] | composite z-score [3] | z-score [4] | composite z-score [5] | composite z-score [6] | composite z-score [7] | composite z-score [8] | composite z-score [9] | composite z-score [10] | composite z-score [11] | z-score [12] | composite z-score [13] | composite z-score [14] | composite z-score [15] | composite z-score [16] | composite z-score [17] | composite z-score [18] | composite z-score [19] | composite z-score [20]
1 | C=C(COC)C(=O)CC[C@@H](OC(=O)c1cccnc1)c1ccccc1OCCO | 1.4 | 0.403 | 0.647 | 0.591 (inactive) | 0.694 | -0.0625 | -0.333 | 0.529 | 0.18 | 1.51 | -1.05 | -3.82 | 0.078 | -1.08 | -0.497 | -0.096 | -0.0553 | 0.412 | 0.519 | -0.387
2 | CC(C)CNC(=O)[C@@H]1c2ccccc2C(=O)N(C2CCCCC2)[C@H]1c1ccc(CO)cc1 | 1.65 | 0.477 | 0.962 | -1.25 (inactive) | -0.0953 | 0.185 | -0.602 | -0.333 | -0.308 | 0.0986 | 0.0857 | -0.48 | -0.276 | 0.54 | 1.09 | -0.124 | -0.153 | 0.313 | 0.875 | -0.624
3 | COCCOC(=O)N1C(=O)[C@@]2(c3cc(C#CCNC(N)=O)ccc31)[C@H](c1ccc(OCCO)cc1)N1[C@H](c3ccccc3)[C@H](c3ccccc3)OC(=O)[C@H]1[C@@H]2C(N)=O | 0.826 | 0.695 | 0.435 | 0.928 (inactive) | 0.748 | -0.0886 | 1.14 | 0.455 | 0.204 | 1.07 | 1.33 | -0.106 | 0.437 | 0.741 | 0.585 | -0.089 | 0.225 | 0.54 | 0.803 | 0.667
4 | CCOC(=O)C1=C[C@@H](C(C)(C)C)N(S(=O)(=O)c2ccc(C)cc2)[C@H]1c1ccccc1 | 0.104 | 1.44 | 1.22 | 1.07 (inactive) | 0.982 | 1.29 | 0.591 | 1.26 | 0.743 | 0.556 | 0.834 | -2.05 | 0.561 | 1.99 | 0.838 | 0.0873 | 0.0469 | 0.109 | 1.26 | 1.11
5 | COC(=O)C1N=C(c2ccc(OCCCO)cc2)N(c2ccccc2)O1 (stereo not given) | 1.05 | 0.947 | 1.11 | -0.155 (inactive) | 1.48 | 1.22 | 0.172 | 0.864 | 0.604 | 0.453 | 0.154 | -2.69 | 0.681 | 0.933 | 0.576 | -0.196 | -0.0681 | 0.438 | 0.924 | 2.07
6 | COCCOC(=O)N1C(=O)[C@@]2(c3cc(C#CCC(C(=O)OC)C(=O)OC)ccc31)[C@H](C(=O)NC[C@H](O)c1ccccc1)[C@H]1C(=O)O[C@H](c3ccccc3)[C@H](c3ccccc3)N1[C@@H]2c1ccc(OCCO)cc1 | 1.18 | -0.0002 | -0.132 | 0.28 (inactive) | 1.04 | 1.35 | 0.97 | 1.09 | 0.909 | 0.534 | 1.36 | -1.92 | 0.793 | 1.39 | -0.0628 | -0.0792 | 0.0141 | -0.367 | 0.314 | 0.973
7 | NC(=O)N1C(=O)C2C(C1=O)C1C=C(CCCO)C2C(C2CC2)N1Cc1cccc(OC(F)(F)F)c1 (stereo not given) | 1.59 | -0.306 | -0.345 | 0.0948 (inactive) | 0.075 | -0.186 | -0.595 | -0.494 | -0.0361 | 0.561 | 0.504 | -1.4 | -0.219 | -0.143 | 0.2 | -0.173 | -0.138 | 0.56 | 0.691 | -0.187
8 | CN(C)C(=O)[C@@]1(Cc2ccccc2N=[N+]=[N-])N=C(c2ccc(OCCCO)cc2)O[C@H]1c1ccccc1 | 1.36 | 0.605 | 1.35 | 0.22 (inactive) | 0.607 | 1.22 | -0.103 | 0.465 | -0.217 | 0.787 | 0.0896 | -2.52 | 0.123 | 2.4 | 1.09 | 0.103 | -0.0022 | -0.743 | 1.32 | 2.17
9 | [N-]=[N+]=NCc1ccccc1[C@@H]1OC(c2ccc(OCCCO)cc2)=N[C@]1(Cc1ccccc1N=[N+]=[N-])C(=O)NCCN1CCOCC1 | 1.54 | 0.251 | 0.851 | -0.312 (inactive) | 1.51 | 1.34 | 0.218 | 1.23 | 0.331 | 0.533 | 1.4 | -1.66 | 0.466 | 0.969 | 0.0714 | 0.0944 | -0.0289 | 0.597 | 0.495 | 0.446
10 | C=CCNC(=O)[C@H]1[C@@H]2C(=O)O[C@@H](c3ccccc3)[C@@H](c3ccccc3)N2[C@@H](c2ccc(OCCO)cc2)[C@]12C(=O)N(C(=O)OCCOC)c1ccc(C#Cc3ccc(OC)cc3)cc12 | 1.28 | 0.195 | -0.0801 | -0.957 (inactive) | 0.866 | 1.28 | 0.639 | 0.749 | 0.189 | 0.768 | 1.4 | -2.54 | 0.631 | 0.512 | 0.14 | -0.0445 | 0.0976 | 0.447 | -0.0927 | 1.49
11 | CN(C)CCCCCCNC(=O)[C@@H]1C[C@@H]2C(=O)N[C@@H](CCCCN)C(=O)N2[C@@H]1c1ccc(O)cc1 | 2.07 | 3 | 1.81 | -2.28 (inactive) | 1.58 | 1.46 | 1.68 | 1.64 | 2.29 | 1.56 | 1.53 | 0.805 | 1.62 | 2.11 | 0.347 | 1.28 | 2.47 | 1.96 | 4.63 | 3.03
